# About 79,000 compounds went through this panel and 15% of them were active in at least one assay; those are over-represented in the sample as a whole. A number with no mark means an inactive call. Calls of active or inactive are those of the source. No stated cut-off is given here; in the data, active means growth inhibition above about 70%; inactive means the rest.
# How the values were obtained:
# [1] = NCI Yeast Anticancer Drug Screen. Data for the rad50 strain (AID 155);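 further: 0% = growth of vehicle-only cultures of the same strain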; conditions: S. cerevisiae rad50 strain growth inhibition, hits give high values
# How it was run: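 Inhibition values express reduced yeast growth in compound-treated cultures relative to vehicle-treated controls.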
# [2] = NCI Yeast Anticancer Drug Screen. Data for the mec2-1 strain (AID 157); conditions: S. cerevisiae mec2-1 strain, hits give high values
# How it was run: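 Readout is yeast growth inhibition, normalised to vehicle-treated controls, in the mec2-1 strain exposed to compound.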
# [3] = NCI Yeast Anticancer Drug Screen. Data for the sgs1 mgt1 strain (AID 161);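 further: 0% = growth of cultures given vehicle only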; conditions: S. cerevisiae sgs1 mgt1 strain, hits give high values
# How it was run: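 This yeast growth screen uses a strain with defined DNA-repair lesions; compound-treated growth is compared with vehicle-treated growth.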
# [4] = NCI Yeast Anticancer Drug Screen. Data for the cln2 rad14 strain (AID 165);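 further: 0% = growth equal to vehicle treated cultures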; conditions: S. cerevisiae cln2 rad14 strain, hits give high values
# How it was run: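 Relative to vehicle controls, growth inhibition of compound-treated cln2 rad14 yeast was recorded.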
# [5] = NCI Yeast Anticancer Drug Screen. Data for the bub3 strain (AID 167); conditions: S. cerevisiae bub3 mutant strain, hits give high values
# How it was run: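 Steps: expose the mutant yeast strain to compound; grow alongside vehicle-treated cultures; measure growth; express inhibition against the vehicle cultures.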
# [6] = NCI Yeast Anticancer Drug Screen. Data for the mlh1 rad18 strain (AID 175); conditions: S. cerevisiae mlh1 rad18 strain growth inhibition, hits give high values
# How it was run: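 Test agents were incubated with a yeast strain of defined genotype (DNA damage repair defect). Inhibition of growth was derived by comparison with vehicle-exposed cultures.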
# [7] = at 5.0 µM (retest, dose inferred, filed as 0.5)
# [8] = at 50.0 µM (retest, dose inferred, filed as 5.0)
SMILES,"growth inhibition [1, 7]","growth inhibition [1, 8]",growth inhibition ([1]; at 50.0 µM),"growth inhibition [2, 7]","growth inhibition [2, 8]",growth inhibition ([2]; at 50.0 µM),"growth inhibition [3, 7]","growth inhibition [3, 8]",growth inhibition ([3]; at 50.0 µM),"growth inhibition [4, 7]","growth inhibition [4, 8]",growth inhibition ([4]; at 50.0 µM),"growth inhibition [5, 7]","growth inhibition [5, 8]",growth inhibition ([5]; at 50.0 µM),"growth inhibition [6, 7] [%]","growth inhibition [6, 8]",growth inhibition ([6]; at 50.0 µM)
COC(=O)C1CCN(Cc2ccccc2)CC1=O (configuration not stated),38%,57%,89.3% (active),48%,51%,92.1% (active),77% (active),100% (active),93.2% (active),83% (active),100% (active),90% (active),81% (active),98% (active),90% (active),37,47%,89.9% (active)
O=C(OCc1ccccc1)c1ccc(O)cc1,6%,79% (active),96.8% (active),-1%,85% (active),98.3% (active),1%,64%,98.5% (active),2%,39%,85.8% (active),9%,91% (active),97.8% (active),2,88% (active),99% (active)
Nc1ccc(Cl)c2c1C(=O)c1ccccc1C2=O,40%,19%,98.8% (active),13%,7%,56.8%,0%,41%,89.2% (active),-4%,3%,46.6%,0%,30%,34.1%,13,12%,89.3% (active)
CC1C[N+](C)(C)C(C)C(=O)C1(c1ccccc1)c1ccccc1 (configuration not stated),-9%,2%,6.6%,-2%,2%,10.9%,-23%,3%,-10.3%,-1%,-2%,-13.4%,-4%,-2%,28.2%,-6,-4%,19.1%
C/C(=N\O)c1ccc2cc(Br)c3ccccc3c2c1,12%,98% (active),96.2% (active),1%,98% (active),97.4% (active),-1%,98% (active),98% (active),-20%,96% (active),96% (active),8%,98% (active),95.5% (active),3,98% (active),96.7% (active)
Cc1c2[nH]c3ccc(Br)cc3c2c(C)c2[nH]ccc(=O)c12,-5%,72% (active),98.9% (active),-8%,59%,98.7% (active),-17%,28%,99% (active),-26%,57%,97% (active),2%,81% (active),98.3% (active),-11,96% (active),96.8% (active)
O=C(N/N=C/c1ccccc1O)c1ccccc1-n1cccc1,52%,64%,53.6%,30%,53%,36.6%,43%,81% (active),80% (active),32%,49%,45%,41%,71% (active),62.7%,59,74% (active),63.1%
CSc1ccc(C(=O)C(=O)c2ccc(SC)s2)s1,14%,11%,26.6%,-15%,-8%,39.5%,14%,14%,73.8% (active),0%,37%,76.7% (active),-2%,9%,48.7%,4,2%,-1.7%
ClC1=CC(Cl)=C2N=C(C(Cl)(Cl)Cl)N=C3N=C(C(Cl)(Cl)Cl)N=C1N32,29%,80% (active),99.3% (active),4%,88% (active),99.5% (active),44%,85% (active),99.2% (active),12%,57%,99% (active),21%,94% (active),99.3% (active),36,86% (active),99% (active)
CN1C(=O)C(Cl)(C(Cl)(Cl)S(=O)(=O)O)C(=O)c2ccccc21 (configuration not stated),-3%,95% (active),42%,1%,99% (active),18.3%,1%,98% (active),-8.1%,3%,96% (active),34.5%,0%,97% (active),4.2%,-1,97% (active),27.5%
Oc1cc2c(cc1C(Nc1ncccn1)c1ccc(F)cc1)OCO2 (configuration not stated),-1%,46%,17.9%,-1%,40%,15.7%,0%,77% (active),79.7% (active),4%,24%,-12%,-1%,64%,44.1%,0,74% (active),43.5%
CCOC(=O)Nc1ccc(SCC2COC(Cn3ccnc3)(c3ccc(Cl)cc3Cl)O2)cc1 (configuration not stated),89% (active),91% (active),97% (active),72% (active),93% (active),96.2% (active),84% (active),94% (active),49.1%,60%,90% (active),98% (active),91% (active),93% (active),94.5% (active),61,90% (active),95.2% (active)
CCOC1(OCC)Cc2nc3ccccc3cc21,4%,94% (active),96.7% (active),-2%,96% (active),96.8% (active),2%,96% (active),95.5% (active),0%,91% (active),92.5% (active),-2%,93% (active),96.7% (active),3,95% (active),97.2% (active)
CC1=CC(C)(C)Nc2cc(N)ccc21,-166%,-193%,50.5%,-49%,-65%,20.6%,-64%,-72%,43.8%,-54%,-82%,-35.5%,-74%,-85%,39.3%,-148,-136%,54.5%
C[n+]1c(-c2ccc(/C=N/Nc3n[nH]c(=S)n3/N=C/c3ccc(-c4cn5ccsc5[n+]4C)cc3)cc2)cn2ccsc21,-14%,97% (active),97.9% (active),-2%,97% (active),94.2% (active),-4%,96% (active),95.3% (active),-6%,94% (active),93.8% (active),-29%,98% (active),96.5% (active),-2,97% (active),93.5% (active)
CC(C)(S[S-])S[S-].[Ti].[c-]1[c-][c-][cH-][c-]1.[c-]1[c-][c-][cH-][c-]1,23%,97% (active),84.1% (active),-2%,98% (active),57.9%,10%,98% (active),95.2% (active),11%,97% (active),21.7%,24%,98% (active),46.4%,31,98% (active),87.3% (active)
O=c1[nH]c2ccc([N+](=O)[O-])cc2c2ccc(Cl)cc12,3%,9%,77.2% (active),-5%,25%,51.8%,-11%,16%,61.8%,1%,3%,-0.3%,0%,2%,7.4%,11,40%,71.7% (active)
O=C1c2ccc3c4ccccc4n(Cc4ccccc4)c3c2C(=O)N1c1ccccc1,87% (active),87% (active),92% (active),62%,62%,93.4% (active),39%,39%,92.5% (active),75% (active),75% (active),92.2% (active),80% (active),80% (active),91.5% (active),47,47%,91.3% (active)
O=CNc1ccc(Oc2ccc(NC=O)cc2)cc1,-1%,-18%,3.6%,-18%,-19%,6.75%,1%,1%,1.45%,-1%,7%,61.3%,-2%,-15%,-6.45%,17,-5%,30.6%
